In test [1] the test system is Plasmodium falciparum Sir2 (PF13_0152, Sir2A). The test is described as follows: pfSir2 binders on small-molecule microarrays, primary screen, biochemical, small-molecule microarray, 635 nm fluorescence (AID 1098).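 Further: score merges spot fluorescence intensity with its signal-to-noise ratio.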 The note with it: small-molecule microarray binding, fluorescence 635 nm; higher = more signal.
Test [2] in a line: small-molecule microarray binders of probe aDKK1, primary screen, biochemical, biotinylated probe, 635/667 nm fluorescence (AID 1099).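 Further: score merges 667nm spot fluorescence with signal to noise across triplicate slides.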 The conditions noted are these: higher = more signal.
The nature of test [3]: small-molecule microarray binders of probe aCHRDL2, primary screen, biochemical, biotinylated probe, 635/667 nm fluorescence (AID 1100). The conditions noted are these: higher = more signal.
Test [4] in a line: splicing luciferase reporter signal modulators, primary screen, spliceosome inhibition project, cell-based, HEK293, splice +/- reporter (AID 1101).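 Further: HEK293 cells carrying a splicing-competent luciferase reporter gene; test concentration not given here.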 The conditions noted are these: luminescence, 24 h, higher = more signal, called active from +8 up or from −8 down. On the technique in general: In a reporter assay the amount or activity of a reporter protein is the signal.
Test [5] has as its target Fibroblast growth factor 10 (Homo sapiens) (UniProt O15520). Put plainly: FGF10 binders on small-molecule microarrays, primary screen, biochemical, small-molecule microarray, 635 nm fluorescence (AID 1102). The note with it: FGF10 binding, fluorescence 635 nm, higher = more signal.
The subject of test [6] is glycogen synthase kinase-3 (GSK3A per assay name; protocol says GSK3B). The test is described as follows: GSK3 binders on small-molecule microarrays, primary screen, biochemical, small-molecule microarray, 635 nm fluorescence, GSK3A (AID 1103). Further: the record names both GSK3A and GSK3B. The note with it: small-molecule microarray binding, fluorescence 635 nm; higher = more signal.
The target of test [7] is Epidermal growth factor receptor (Homo sapiens) (UniProt P00533). The test is described as follows: EGFR binders on small-molecule microarrays, primary screen, biochemical, small-molecule microarray, 635 nm fluorescence (AID 1104).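 Further: score merges 667 nm emission intensity with spot signal to noise over triplicate slides.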 The conditions noted are these: EGFR binding, higher = more signal.
Test [8] concerns the target Follistatin-related protein 3 (Homo sapiens) (UniProt O95633). Put plainly: FSTL3 binders on small-molecule microarrays, primary screen, biochemical, small-molecule microarray, 635 nm fluorescence (AID 1105).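 Further: score merges emission near 667 nm and signal to noise per printed spot across three slides.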 The note with it: FSTL3 binding, higher = more signal.
The target in test [9] is Dickkopf-related protein 1 (Homo sapiens) (UniProt O94907). Put plainly: DKK1 binders on small-molecule microarrays, primary screen, biochemical, small-molecule microarray, 635 nm fluorescence scan (AID 1106).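 Further: score merges emission near 667 nm with signal to noise over three replicate slides.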 The note with it: DKK1 binding, higher = more signal.
Test [10] concerns Inhibin beta A chain (activin A). The test is described as follows: INHBA (activin A) binders on microarrays, primary screen, biochemical, small-molecule microarray, 635 nm fluorescence scan (AID 1107).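 Further: mouse activin A protein probed at 4.33 µg/mL on printed slides; score merges bound-protein fluorescence near 667 nm with spot signal-to-noise.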 The conditions noted are these: small-molecule microarray binding, higher = more signal.
The test system of test [11] is Human papillomavirus type 1a protein E7 (residues 44-93). The test is described as follows: HPV1a E7 fragment binders on microarrays, primary screen, biochemical, small-molecule microarray, residues 44-93, 635 nm fluorescence (AID 1108).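 Further: E7 fragment applied at 1 µg/mL in TBST for 1 h at 4 C; score combines spot fluorescence with its signal to noise ratio.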 The note with it: small-molecule microarray binding, fluorescence 635 nm; higher = more signal.
A short description of test [12]: modulators of HCV replicon luciferase signal, primary screen, HCV replication inhibitor project, Huh7 cells, luciferase reporter (AID 1109).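 Further: huh7 hepatoma cells harbouring a luciferase neomycin HCV replicon reporter; luciferase luminescence as measure of HCV replicon replication; test concentration not given here.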 The note with it: 48 h, higher = more signal. For orientation: In antiviral work, replicon cells carry a viral genome segment that copies itself.
For test [13], the target named is Left-right determination factor 2 (Homo sapiens) (UniProt O00292). Put plainly: LEFTY2 binders on small-molecule microarrays, primary screen, biochemical, small-molecule microarray, 635 nm fluorescence scan (AID 1110). The note with it: LEFTY2 binding, higher = more signal.
Test [14] addresses Calmodulin-1 (Homo sapiens) (UniProt P0DP23). Put plainly: CALM1 binders on microarrays, EGTA buffer, profiling panel, biochemical, small-molecule microarray, Cy5-labelled CALM1 (AID 1111).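 Further: labelled calmodulin applied in Tris saline Tween buffer holding calcium plus EGTA and DTT.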 The conditions noted are these: Cy5-CALM1 binding fluorescence, higher = more signal.
For test [15] the target is unchanged. Put plainly: calcium-bound CALM1 binders on microarrays, profiling panel, artefact control for SMM control-protein annotation, biochemical, small-molecule microarray, Cy5-labelled CALM1, plus calcium (AID 1112).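 Further: score merges spot fluorescence with signal to noise from triplicate slides.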 The note with it: Cy5-CALM1 binding fluorescence, higher = more signal.
The nature of test [16]: small-molecule microarray binders of probe aWnt5a, primary screen, biochemical, biotinylated probe, 635/667 nm fluorescence (AID 1113).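 Further: score merges 667 nm fluorescence intensity with signal-to-noise per printed feature.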 The note with it: higher = more signal.
Test [17] can be described thus: small-molecule microarray binders of probe aShh, primary screen, biochemical, biotinylated probe, 635/667 nm fluorescence (AID 1114).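 Further: probe is biotin-labelled aShh protein from a stem cell growth factor screen; measures binding of labelled protein to compounds printed on the slide; score merges feature fluorescence at 667 nm with signal-to-noise.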 The conditions noted are these: higher = more signal.
A short description of test [18]: small-molecule microarray binders of probe aNog, primary screen, biochemical, biotinylated probe, 635/667 nm fluorescence (AID 1115).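 Further: probe is biotinylated aNog protein used at 0.15 µg/mL for 1 h at 4 C; z-score combines 667 nm fluorescence of each spot with its signal to noise.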 The conditions noted are these: higher = more signal.
Test [19] addresses Torsin-1A-interacting protein 1 (Homo sapiens) (UniProt Q5JTV8). The test is described as follows: LAP1 binders from COS7 cell lysate, primary screen, small-molecule microarray, 635/667 nm fluorescence (AID 1116). The note with it: COS7-hLAP1 lysate binding, 635 nm fluorescence, higher = more signal.
For test [20], the target named is Alpha-bungarotoxin (Bungarus multicinctus) (UniProt P60615). Put plainly: alpha-bungarotoxin binders on microarray, profiling panel, artefact control for SMM control protein annotation, biochemical, small-molecule microarray, Alexa647 label, 635/667 nm fluorescence (AID 1117). The conditions noted are these: alpha-BTX-A647 binding fluorescence, higher = more signal.

Molecules are shown by their SMILES. Calls of active or inactive are those of the source.

Epidermal growth factor receptor (Homo sapiens), sequence (P00533 whole entry, looked up): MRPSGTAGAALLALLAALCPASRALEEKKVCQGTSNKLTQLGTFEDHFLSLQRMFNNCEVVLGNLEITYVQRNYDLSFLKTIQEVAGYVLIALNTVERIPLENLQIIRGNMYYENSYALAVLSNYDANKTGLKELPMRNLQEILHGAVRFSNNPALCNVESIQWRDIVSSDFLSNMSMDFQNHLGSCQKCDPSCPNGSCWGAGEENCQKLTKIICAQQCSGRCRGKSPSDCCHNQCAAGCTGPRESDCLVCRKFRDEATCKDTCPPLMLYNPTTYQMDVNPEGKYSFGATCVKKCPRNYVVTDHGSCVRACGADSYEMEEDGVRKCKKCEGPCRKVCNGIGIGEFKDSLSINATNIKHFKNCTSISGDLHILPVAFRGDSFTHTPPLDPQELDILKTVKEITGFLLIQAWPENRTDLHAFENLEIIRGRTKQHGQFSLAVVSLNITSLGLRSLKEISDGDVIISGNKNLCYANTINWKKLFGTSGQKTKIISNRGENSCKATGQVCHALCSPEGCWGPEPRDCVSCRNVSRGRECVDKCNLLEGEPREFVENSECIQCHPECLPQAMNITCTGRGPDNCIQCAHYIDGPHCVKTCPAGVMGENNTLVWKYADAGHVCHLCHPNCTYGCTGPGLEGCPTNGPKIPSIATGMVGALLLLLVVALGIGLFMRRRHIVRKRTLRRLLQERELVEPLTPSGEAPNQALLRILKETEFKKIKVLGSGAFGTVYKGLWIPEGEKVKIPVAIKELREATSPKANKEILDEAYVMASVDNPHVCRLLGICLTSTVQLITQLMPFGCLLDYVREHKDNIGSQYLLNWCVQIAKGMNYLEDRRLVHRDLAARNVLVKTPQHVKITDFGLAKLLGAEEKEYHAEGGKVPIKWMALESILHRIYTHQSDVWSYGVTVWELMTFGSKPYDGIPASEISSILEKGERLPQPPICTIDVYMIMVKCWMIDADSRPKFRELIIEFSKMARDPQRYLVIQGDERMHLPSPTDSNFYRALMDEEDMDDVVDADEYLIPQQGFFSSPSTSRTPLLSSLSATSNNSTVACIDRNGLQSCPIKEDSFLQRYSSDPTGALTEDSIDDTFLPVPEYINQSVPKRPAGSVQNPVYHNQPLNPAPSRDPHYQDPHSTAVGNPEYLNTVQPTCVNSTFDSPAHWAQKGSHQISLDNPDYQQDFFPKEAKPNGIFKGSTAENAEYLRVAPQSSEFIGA
Follistatin-related protein 3 (Homo sapiens), sequence (O95633 whole entry, looked up): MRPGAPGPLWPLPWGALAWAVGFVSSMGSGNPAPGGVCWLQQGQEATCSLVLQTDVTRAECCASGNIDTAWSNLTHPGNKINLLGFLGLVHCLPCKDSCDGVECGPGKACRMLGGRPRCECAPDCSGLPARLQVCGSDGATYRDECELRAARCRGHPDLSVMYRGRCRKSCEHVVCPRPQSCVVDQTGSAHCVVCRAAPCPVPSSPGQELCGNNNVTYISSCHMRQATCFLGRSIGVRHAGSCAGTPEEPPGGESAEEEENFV
Torsin-1A-interacting protein 1 (Homo sapiens), sequence (Q5JTV8 whole entry, looked up): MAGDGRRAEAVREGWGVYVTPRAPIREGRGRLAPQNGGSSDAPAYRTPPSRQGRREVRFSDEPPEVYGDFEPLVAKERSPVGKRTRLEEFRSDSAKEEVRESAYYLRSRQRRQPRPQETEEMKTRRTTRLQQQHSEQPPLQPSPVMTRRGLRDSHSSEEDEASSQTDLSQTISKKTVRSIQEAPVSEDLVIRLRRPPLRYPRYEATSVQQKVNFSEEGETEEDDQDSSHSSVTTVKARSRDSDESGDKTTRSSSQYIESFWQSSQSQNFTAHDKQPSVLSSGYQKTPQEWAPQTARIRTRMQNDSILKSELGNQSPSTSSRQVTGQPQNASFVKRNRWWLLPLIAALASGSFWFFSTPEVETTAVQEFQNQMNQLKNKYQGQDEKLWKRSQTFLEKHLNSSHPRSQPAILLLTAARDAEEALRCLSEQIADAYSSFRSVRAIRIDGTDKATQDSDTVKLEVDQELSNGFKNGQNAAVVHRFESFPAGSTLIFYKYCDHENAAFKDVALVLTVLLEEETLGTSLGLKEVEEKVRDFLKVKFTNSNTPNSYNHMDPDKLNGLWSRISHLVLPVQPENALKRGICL
Alpha-bungarotoxin (Bungarus multicinctus), sequence (P60615 whole entry, looked up): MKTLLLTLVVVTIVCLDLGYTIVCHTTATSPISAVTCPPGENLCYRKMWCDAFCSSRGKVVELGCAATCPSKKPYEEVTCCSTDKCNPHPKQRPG
Left-right determination factor 2 (Homo sapiens), sequence (O00292 whole entry, looked up): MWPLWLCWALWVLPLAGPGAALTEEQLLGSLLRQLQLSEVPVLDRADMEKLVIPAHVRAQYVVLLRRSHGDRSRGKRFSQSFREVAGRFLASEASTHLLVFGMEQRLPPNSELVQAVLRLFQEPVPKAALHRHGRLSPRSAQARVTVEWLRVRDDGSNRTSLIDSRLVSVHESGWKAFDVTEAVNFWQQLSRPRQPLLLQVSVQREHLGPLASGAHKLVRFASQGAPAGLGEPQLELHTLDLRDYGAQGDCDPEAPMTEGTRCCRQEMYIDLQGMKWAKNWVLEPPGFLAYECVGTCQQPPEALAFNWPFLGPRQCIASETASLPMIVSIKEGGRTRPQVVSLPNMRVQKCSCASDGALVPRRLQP
Fibroblast growth factor 10 (Homo sapiens), sequence (O15520 whole entry, looked up): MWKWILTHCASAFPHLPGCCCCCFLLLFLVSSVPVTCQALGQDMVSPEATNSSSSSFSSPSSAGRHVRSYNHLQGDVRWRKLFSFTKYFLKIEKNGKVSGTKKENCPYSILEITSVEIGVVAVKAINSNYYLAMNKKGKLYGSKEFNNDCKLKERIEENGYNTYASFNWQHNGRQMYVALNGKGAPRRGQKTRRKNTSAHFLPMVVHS
Dickkopf-related protein 1 (Homo sapiens), sequence (O94907 whole entry, looked up): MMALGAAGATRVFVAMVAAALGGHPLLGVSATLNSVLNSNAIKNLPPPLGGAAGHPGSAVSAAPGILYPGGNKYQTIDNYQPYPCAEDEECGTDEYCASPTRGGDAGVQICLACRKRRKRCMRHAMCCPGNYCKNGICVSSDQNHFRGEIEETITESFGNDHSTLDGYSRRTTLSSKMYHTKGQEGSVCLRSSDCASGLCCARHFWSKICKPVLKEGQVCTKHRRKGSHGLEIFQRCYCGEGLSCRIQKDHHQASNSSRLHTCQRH

`COC(=O)C(C(=O)OC)C1CCCC(=O)C1` (stereo not given): the composite z-score in test [1] is 0.377; in test [2] it was -0.207; in test [3] it was -0.618; in test [5], 0.755; in test [6], 0.772; in test [7], 0.399. Also, the composite z-score in test [8] was 0.508; in test [9], 0.978; in [10], 0.151; in [11] it was 0.549; in [13], 0.576; in [14], -0.385. Moreover, the composite z-score in test [15] was -0.645; in [16] it was -0.104; in test [17], -0.107; in test [18] it was -0.0446; in test [19], 0.526; in [20] it was 0.0087. In addition, the z-score in [4] is -0.388 (inactive); in [12] it was 0.593.

For `CCOC(=O)CCN1C(=O)[C@H]2[C@H]3[C@H](O)[C@H](O)CC(=NOCC=C(C)CCC=C(C)C)[C@H]3CC[C@H]2C1=O`, the composite z-score in test [1] was -0.319; in [2], 0.28; in test [3], -0.154; in [5], 0.245; in test [6] it was -0.709; in [7], 0.52. Also, the composite z-score in test [8] was -0.789; in test [9], -0.185; in test [10], -1.82; in [11], -0.11; in test [13], 0.199; in test [14] it was -0.38. Moreover, the composite z-score in test [15] is -0.488; in test [16], -0.103; in test [17], -0.221; in test [18], -0.1; in test [19] it was -0.393; in test [20] it was 0.271. Further, the z-score in test [4] was 0.0511 (inactive); in test [12], -0.409.

On to `CCN1C(=O)[C@H]2[C@H]3[C@H](O)[C@H](O)CC(=NNC(=O)OCc4ccccc4)[C@@H]3CC[C@H]2C1=O`, for which the composite z-score in [1] is -0.16; in [2] it was 0.118; in test [3], 0.78; in test [5], -0.163; in test [6] it was -0.612; in [7], -0.241. Further, the composite z-score in test [8] is -0.0709; in test [9] it was 0.131; in [10], -0.291; in test [11] it was -0.577; in test [13], -0.0089; in test [14], -0.0328. In addition, the composite z-score in [15] was -0.285; in test [16] it was -0.0405; in [17] it was -0.0463; in test [18], -0.0879; in [19] it was -0.399; in test [20] it was 0.645. The results for the z-score in test [4] and in [12] were -0.176 (inactive) and 0.232, respectively.

In the case of `O=C1[C@H]2[C@H]3[C@H](O)[C@H](O)CC(=NO[C@@H]4O[C@H](CO)[C@@H](O)[C@H](O)[C@H]4O)[C@@H]3CC[C@H]2C(=O)N1C1CCCCC1`, the composite z-score in test [1] was 0.203; in [2], -0.275; in test [3] it was -0.458; in test [5], 0.57; in [6], 0.607; in test [7], 0.46. In addition, the composite z-score in test [8] was 0.542; in test [9] it was 0.353; in test [10], -0.224; in test [11], 0.578; in test [13] it was 0.616; in [14] it was 0.159. In addition, the composite z-score is -0.616 in test [15]; 0.0101 in [16]; -0.0593 in test [17]; -0.198 in test [18]; 0.0912 in test [19]; 0.0069 in [20]. In addition, the z-score is -0.155 (inactive) in [4] and -0.0851 in test [12].

Turning to `CC(=O)OC[C@H]1O[C@H](CC=NO[C@@H](C)c2cc(-c3c(C)cc(C)cc3C)no2)C=C[C@@H]1OC(C)=O`, the composite z-score in [1] is -0.229; in test [2], -0.341; in test [3], 0.0256; in [5], -0.151; in [6], -0.55; in test [7], 0.0164. Besides, the composite z-score was -0.037 in [8]; -0.0281 in [9]; 0.363 in test [10]; -0.0612 in test [11]; -0.111 in test [13]; -0.176 in test [14]. For the same compound, the composite z-score in [15] was 0.0084; in [16] it was -0.208; in test [17], -0.223; in test [18], -0.135; in test [19], -0.502; in [20], 0.753. Also, the values for the z-score in [4] and in test [12] were 0.708 (inactive) and -0.83, respectively.

For the compound `CC(=O)OC[C@H]1O[C@@H](ON=C(C)CCC(=O)OC[C@H]2O[C@H](C#Cc3ccccc3)C=C[C@@H]2Oc2ccc(C)cc2)[C@H](OC(C)=O)[C@@H](OC(C)=O)[C@@H]1OC(C)=O`, the composite z-score is 0.888 in [1]; -0.148 in [2]; -0.561 in test [3]; 0.782 in test [5]; 1.11 in test [6]; 0.603 in [7]. For the same compound, the composite z-score in test [8] was 0.786; in test [9], 0.911; in test [10], -0.0231; in [11], 1.18; in [13], 0.713; in test [14] it was 0.49. Besides, the composite z-score in test [15] is -0.304; in [16] it was -0.0735; in test [17] it was -0.0769; in [18], -0.156; in test [19], 0.415; in [20], -0.0285. Moreover, the z-score in test [4] was -0.188 (inactive); in test [12], -1.2.

The values above are taken from PubChem BioAssay.
